# Measured values published in the supplement of paper PMC9023506.
# Structures can show the parent of a compound that is named as a salt.
# Tested on: Danio rerio larvae (5 dpf)
# Assay: habituation to 1-s acoustic pulses, difference vs DMSO (percentage points (treated minus DMSO)); higher = more of the behaviour than the DMSO vehicle control
# Settings: 10 µM; exposure time: 3 h pre-incubation + 3 h imaging
# Method in brief: (§1)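 Five-days-post-fertilisation wild-type zebrafish larvae were held in 96-well ProxiPlates and exposed to each library drug at a final 10 µM, diluted 1000× from DMSO stocks into egg water, with 48 larvae per drug. Exposure lasted 3 h before and 3 h during imaging at 28.5 °C, with images taken every 6 s across a 3-h program of rest, moving coloured lines and acoustic pulses. An ImageJ macro scored movement and upper-half location, and each behaviour score is the treated-group mean minus the vehicle-group mean, expressed in percentage points.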
row,Structure (SMILES),habituation to 1-s acoustic pulses
1,COc1c(C)c2c(c(O)c1C/C=C(\C)CCC(=O)OCCN1CCOCC1)C(=O)OC2 [Mycophenolate mofetil],0.172
2,CC(C)Nc1cccnc1N1CCN(C(=O)c2cc3cc(NS(C)(=O)=O)ccc3[nH]2)CC1 [Delavirdine mesylate],-7.61
3,CCOC(=O)C1=C(C)NC(C)=C(C(=O)OC)C1c1cccc(Cl)c1Cl (stereo not drawn) [Felodipine],-11.1
4,CCOC(=O)N1CCC(=C2c3ccc(Cl)cc3CCc3cccnc32)CC1 [Loratidine],-7.1
5,O=C(c1ccc(OCCN2CCCCC2)cc1)c1c(-c2ccc(O)cc2)sc2cc(O)ccc12 [Raloxifene hydrochloride],1.64
6,CN1CC2c3ccccc3Oc3ccc(Cl)cc3C2C1 (stereo not drawn) [Asenapine maleate],-9.25
7,Cc1ccc(N(CC2=NCCN2)c2cccc(O)c2)cc1 [Phentolamine Mesylate],5.8
8,CC(=O)Oc1ccccc1C(=O)O [Aspirin],-5.13
9,Cc1ccsc1C(=CCCN1CCC[C@@H](C(=O)O)C1)c1sccc1C [Tiagabine hydrochloride],6.27
10,COc1cc(Nc2c(C#N)cnc3cc(OCCCN4CCN(C)CC4)c(OC)cc23)c(Cl)cc1Cl [Bosutinib],0.4
11,C[C@H]1O[C@H](O[C@H]2[C@H](O)[C@@H](O)[C@@H](O[C@H]3[C@H](O)[C@@H](O)C(O)O[C@@H]3CO)O[C@@H]2CO)[C@H](O)[C@@H](O)[C@@H]1N[C@H]1C=C(CO)[C@@H](O)[C@H](O)[C@H]1O (stereo partly drawn) [Acarbose],3.26

# Tested on: Danio rerio larvae (5 dpf)
# Assay: excitability to 1-s acoustic pulses, difference vs DMSO (percentage points (treated minus DMSO)); higher = more of the behaviour than the DMSO vehicle control
# Settings: 10 µM; exposure time: 3 h pre-incubation + 3 h imaging
# Method in brief: as §1
row,Structure (SMILES),excitability to 1-s acoustic pulses
1,CC(C)n1c(/C=C/C(O)CC(O)CC(=O)O)c(-c2ccc(F)cc2)c2ccccc21 (stereo not drawn) [Fluvastatin sodium],3.77
2,CC(C)Nc1cccnc1N1CCN(C(=O)c2cc3cc(NS(C)(=O)=O)ccc3[nH]2)CC1 [Delavirdine mesylate],0.884
3,COc1cc2nccc(Oc3ccc(NC(=O)C4(C(=O)Nc5ccc(F)cc5)CC4)cc3)c2cc1OC,17.1
4,Nc1nc(Cl)nc2c1ncn2[C@@H]1O[C@H](CO)[C@@H](O)[C@@H]1F [Clofarabine],2.22
5,CC(C)CN(C[C@@H](O)[C@H](Cc1ccccc1)NC(=O)O[C@H]1CO[C@H]2OCC[C@H]21)S(=O)(=O)c1ccc(N)cc1 [Darunavir],-1.74
6,Cc1cc(C2CCCCC2)n(O)c(=O)c1 [Ciclopirox],5.96
7,COc1ccc(C[C@@H](C)NC[C@H](O)c2ccc(O)c(NC=O)c2)cc1 [Arformoterol tartrate],5.34
